# Data published in PubChem BioAssay (Tox21).
# Inconclusive results are not listed. The source made the active and inactive calls. Calls come from the whole dose curve; as a rule, active = well fitted curve in the direction sought with a large enough effect in the repeat runs; inconclusive = weak or mixed curves; inactive = no such curve, though single readings can be large; an effect the other way counts as inactive or inconclusive.
# What was measured:
# [1] = Caspase-3/7 induction in CHO-K1 cells by small molecules, qHTS cell viability counter screen (AID 1346979); note: nearly all actives have a fitted effect of over 35% in size; note: potency is the fitted concentration of half-maximal effect
# Outline: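 Cells (CHO-K1, wild type) are plated at 1,500 per well and incubated 5hr. Test compounds in DMSO are then pinned in, followed by 16hr at 37C and 5% CO2. Viability is read by CellTiter-Fluor fluorescence after 1hr.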
# [2] = Caspase-3/7 induction in HepG2 cells by small molecules, qHTS cell viability counter screen (AID 1346981); note: nearly all actives have a fitted effect of over 30% in size; note: potency is the fitted concentration of half-maximal effect
# Outline: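 Multiplexed with the caspase-3/7 assay: HepG2 cells, 16 hr compound treatment, CellTiter-Fluor viability detection by fluorescence.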
# [3] = molecular target: Nuclear receptor subfamily 1 group I member 2 (Homo sapiens) (UniProt O75469); test: Human pregnane X receptor (PXR) small molecule agonists, qHTS assay (AID 1346982); note: nearly all actives have a fitted effect of over 35% in size; note: potency is the fitted concentration of half-maximal effect
# Chain of Nuclear receptor subfamily 1 group I member 2 (Homo sapiens) (O75469 whole entry, looked up): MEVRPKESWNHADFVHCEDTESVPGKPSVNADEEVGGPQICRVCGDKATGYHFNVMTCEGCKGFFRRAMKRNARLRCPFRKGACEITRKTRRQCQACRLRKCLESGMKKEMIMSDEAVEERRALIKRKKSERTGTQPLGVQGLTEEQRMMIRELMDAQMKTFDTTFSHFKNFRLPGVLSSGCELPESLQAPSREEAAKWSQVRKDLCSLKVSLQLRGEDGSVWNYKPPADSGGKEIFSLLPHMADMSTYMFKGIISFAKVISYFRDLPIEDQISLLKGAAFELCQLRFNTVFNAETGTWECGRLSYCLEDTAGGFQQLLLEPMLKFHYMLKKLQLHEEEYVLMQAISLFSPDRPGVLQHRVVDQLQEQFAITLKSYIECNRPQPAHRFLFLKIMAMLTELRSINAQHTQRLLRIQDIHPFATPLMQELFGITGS
# Outline: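 We seeded PXR-Luc HepG2 cells in assay medium containing 5% charcoal-stripped FBS, added compounds 5 hr later, incubated 24 hr, and read luminescence with ONE-Glo reagent.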
# [4] = Caspase-3/7 induction in CHO-K1 cells by small molecules, qHTS assay (AID 1346980); note: nearly all actives have a fitted effect of over 15% in size; note: potency is the fitted concentration of half-maximal effect
# Outline: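 Luminescent Caspase-Glo 3/7 read (30min, room temperature) quantified apoptosis induction. Cells were wild-type CHO-K1, treated with compound for 17hr at 37 C and 5% CO2.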
# [5] = molecular target: Cytochrome P450 2D6 (Homo sapiens) (UniProt P10635); test: Cytochrome P450 Family 2 Subfamily D Member 6 (CYP2D6) small molecule antagonists: luciferase reporter qHTS assay (AID 1671196); note: nearly all actives have a fitted effect of over 50% in size; note: potency is the fitted concentration of half-maximal effect
# Chain of Cytochrome P450 2D6 (Homo sapiens) (P10635 whole entry, looked up): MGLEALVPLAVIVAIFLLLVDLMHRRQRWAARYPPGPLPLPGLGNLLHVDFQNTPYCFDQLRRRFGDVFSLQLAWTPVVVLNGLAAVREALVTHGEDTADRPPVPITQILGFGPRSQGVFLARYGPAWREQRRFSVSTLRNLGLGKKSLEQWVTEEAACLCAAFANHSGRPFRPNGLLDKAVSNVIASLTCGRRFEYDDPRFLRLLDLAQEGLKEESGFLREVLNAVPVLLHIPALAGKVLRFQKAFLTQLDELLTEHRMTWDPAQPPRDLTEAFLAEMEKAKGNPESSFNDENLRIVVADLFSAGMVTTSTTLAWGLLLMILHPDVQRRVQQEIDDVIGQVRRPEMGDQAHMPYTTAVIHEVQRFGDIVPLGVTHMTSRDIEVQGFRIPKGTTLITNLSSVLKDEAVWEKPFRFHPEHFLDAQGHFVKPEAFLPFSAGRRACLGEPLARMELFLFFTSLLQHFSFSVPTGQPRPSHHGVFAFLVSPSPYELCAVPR
# Outline: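 Luminescence (RLU), read 20 min after detection reagent, indicated CYP2D6 conversion of proluciferin to luciferin during a 1 h NADPH-dependent reaction at room temperature.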
# [6] = molecular target: Cytochrome P450 2C19 (Homo sapiens) (UniProt P33261); test: Cytochrome P450 Family 2 Subfamily C Member 19 (CYP2C19) small molecule antagonists: luciferase reporter qHTS assay (AID 1671197); note: nearly all actives have a fitted effect of over 65% in size; note: potency is the fitted concentration of half-maximal effect
# Chain of Cytochrome P450 2C19 (Homo sapiens) (P33261 whole entry, looked up): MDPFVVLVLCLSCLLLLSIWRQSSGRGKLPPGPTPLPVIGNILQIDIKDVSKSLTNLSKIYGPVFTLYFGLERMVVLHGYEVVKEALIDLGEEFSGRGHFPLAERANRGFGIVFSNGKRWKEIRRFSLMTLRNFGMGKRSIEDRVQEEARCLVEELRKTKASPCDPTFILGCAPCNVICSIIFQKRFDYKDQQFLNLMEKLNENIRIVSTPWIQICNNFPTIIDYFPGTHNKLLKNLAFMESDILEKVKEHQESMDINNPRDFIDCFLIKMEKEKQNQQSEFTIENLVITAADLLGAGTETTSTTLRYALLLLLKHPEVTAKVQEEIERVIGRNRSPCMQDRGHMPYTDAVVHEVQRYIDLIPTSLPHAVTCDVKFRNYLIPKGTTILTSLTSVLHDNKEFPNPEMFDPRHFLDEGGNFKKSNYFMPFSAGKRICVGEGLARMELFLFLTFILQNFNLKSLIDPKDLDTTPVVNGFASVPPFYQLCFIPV
# Outline: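 P450-Glo CYP2C19 system: enzyme-substrate mix with compound 10 min at room temperature, then NADPH regeneration solution, 1 h at 37C. Proluciferin-to-luciferin conversion detected by luminescence after 20 min with detection reagent; ketoconazole as positive control.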
# [7] = molecular target: Nuclear receptor subfamily 1 group I member 2 (Rattus norvegicus) (UniProt Q9R1A7); test: Rat pregnane X receptor (rPXR) activation by small molecules, qHTS assay (AID 1346983); conditions: rPXR luciferase reporter cells, One-Glo luminescence, 24 h; max activation: hits give high values; note: nearly all actives have a fitted effect of over 20% in size
# Chain of Nuclear receptor subfamily 1 group I member 2 (Rattus norvegicus) (Q9R1A7 whole entry, looked up): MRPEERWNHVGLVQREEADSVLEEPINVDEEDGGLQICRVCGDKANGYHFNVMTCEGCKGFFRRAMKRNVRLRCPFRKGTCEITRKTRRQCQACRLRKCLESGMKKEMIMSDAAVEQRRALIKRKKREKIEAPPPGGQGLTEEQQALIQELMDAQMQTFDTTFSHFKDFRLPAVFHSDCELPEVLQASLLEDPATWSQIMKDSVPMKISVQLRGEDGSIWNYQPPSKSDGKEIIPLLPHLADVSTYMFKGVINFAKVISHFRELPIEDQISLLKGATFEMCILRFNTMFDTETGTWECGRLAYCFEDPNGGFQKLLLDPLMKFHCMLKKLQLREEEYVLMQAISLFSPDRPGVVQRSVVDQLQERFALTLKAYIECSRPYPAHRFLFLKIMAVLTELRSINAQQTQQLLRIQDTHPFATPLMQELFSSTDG
# Outline: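 Luminescent readout (One-Glo luciferase, 30 min room temperature) followed 24 hr compound treatment at 37 C of rPXR cells plated 2,000 per well and preincubated 5hr; qHTS format with compounds delivered in DMSO.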
# [8] = molecular target: Nuclear receptor subfamily 1 group I member 2 (Homo sapiens) (UniProt O75469); test: CYP3A4 induction through human pregnane X receptor (PXR) by small molecules, qHTS assay (AID 1346984); note: nearly all actives have a fitted effect of over 40% in size
# Outline: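 qHTS, concentration-response format: HepG2 DPX-2 line, PXR/CYP3A4-luc. Exposure 24 h, 37C. Substrate Luciferin-IPA 3uM final, 3 h. Detection One-Glo, 30 min RT.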
# [9] = molecular target: Nuclear receptor subfamily 1 group I member 2 (Homo sapiens) (UniProt O75469); test: Human pregnane X receptor (PXR) activation by small molecules, qHTS assay (AID 1346985); note: nearly all actives have a fitted effect of over 40% in size; note: potency is the fitted concentration of half-maximal effect
# Outline: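 DPX-2 cells (HepG2 co-transfected with a PXR response element and a CYP3A4-promoter luciferase construct) were seeded at 2,000 per well, rested 5 hr at 37C, then exposed to DMSO-dissolved compounds for 24 hr. Activation was read as luciferase luminescence.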
# % is set by controls: 0 for no effect and ±100 for the full control effect.
compound,measurement,setting,value
Cc1c(-c2ccc(O)cc2)n(Cc2ccc(OCCN3CCCCCC3)cc2)c2ccc(O)cc12,Potency,[1],29.8 µM (active)
same,Potency,[2],29.8 µM (active)
same,Potency,[3],9.44 µM (active)
CCCCCCS,Potency,[1],inactive
same,Potency,[4],inactive
same,Potency,[2],inactive
same,Potency,[3],inactive
same,Potency,[5],inactive
same,Potency,[6],inactive
CC(C)(C)c1cc(/C=C2\SC(=N)NC2=O)cc(C(C)(C)C)c1O,Potency,[1],54.5 µM (active)
same,Potency,[4],inactive
same,Potency,[3],30.6 µM (active)
same,Potency,[5],39.9 µM (active)
same,Potency,[6],20 µM (active)
C[C@]12CC[C@H]3C(=CCc4cc(O)ccc43)[C@@H]1CCC2=O,Potency,[1],61.1 µM (active)
same,Potency,[4],inactive
same,Potency,[3],27.3 µM (active)
same,Potency,[5],inactive
same,Potency,[6],31.7 µM (active)
CCCCCCCCCCCCCC[n+]1ccccc1,Potency,[1],27.3 µM (active)
same,Potency,[4],inactive
same,Potency,[2],27.3 µM (active)
same,Potency,[3],8.63 µM (active)
same,Potency,[5],1.78 µM (active)
C[C@@]12C(=O)OC(=O)[C@]1(C)C1CCC2O1,Potency,[1],10.6 µM (active)
same,Potency,[4],23.7 µM (active)
same,Potency,[2],2.98 µM (active)
same,Potency,[3],1.06 µM (active)
same,max activation,[7],-13% (inactive)
same,Potency,[8],inactive
same,Potency,[9],0.794 µM (active)
same,Potency,[5],inactive
same,Potency,[6],inactive
Cc1cc2c(C(C)C)c(O)c(O)c(C=O)c2c(O)c1-c1c(C)cc2c(C(C)C)c(O)c(O)c(C=O)c2c1O,Potency,[1],13.3 µM (active)
same,Potency,[2],26.6 µM (active)
same,Potency,[3],inactive
same,Potency,[5],inactive
Brc1ccccc1-c1ccccc1,Potency,[1],inactive
same,Potency,[4],inactive
same,Potency,[2],inactive
same,Potency,[5],75.4 µM (active)
O=Nc1ccc(NO)cc1,Potency,[1],63.6 µM (active)
same,Potency,[4],inactive
same,Potency,[5],inactive
NCCCC(O)(P(=O)(O)O)P(=O)(O)O,Potency,[1],inactive
same,Potency,[4],inactive
same,Potency,[2],inactive
same,max activation,[7],-1.25% (inactive)
O=C1NCCN1CCN1CCC(c2cn(-c3ccc(F)cc3)c3ccc(Cl)cc23)CC1,Potency,[1],26.6 µM (active)
same,Potency,[4],26.6 µM (active)
same,Potency,[2],29.8 µM (active)
same,Potency,[6],inactive
CCCCCCCCCCCCCCNCCO,Potency,[9],inactive
